According to PubChem BioAssay:
Values joined by “and” are separate entries in the source; they are usually repeats but may differ in a detail not shown here. Equal entries are not always repeated.

Key:
[1] = system: Botulinum neurotoxin type F light chain protease (Clostridium botulinum); assay: Botulinum neurotoxin type F light chain protease inhibition, multiplex microsphere flow cytometry, validation set (AID 588459); conditions: multiplex microsphere protease substrate cleavage assay, at 10 µM, active compounds read high
[2] = target: Botulinum neurotoxin type A (Clostridium botulinum) (UniProt P0DPI0); assay: BoNT/A light chain protease inhibitors, biochemical, multiplex microsphere flow cytometry, validation set (AID 588460); conditions: at 10 µM, active compounds read high
Botulinum neurotoxin type A (Clostridium botulinum), sequence (P0DPI0 whole entry, looked up): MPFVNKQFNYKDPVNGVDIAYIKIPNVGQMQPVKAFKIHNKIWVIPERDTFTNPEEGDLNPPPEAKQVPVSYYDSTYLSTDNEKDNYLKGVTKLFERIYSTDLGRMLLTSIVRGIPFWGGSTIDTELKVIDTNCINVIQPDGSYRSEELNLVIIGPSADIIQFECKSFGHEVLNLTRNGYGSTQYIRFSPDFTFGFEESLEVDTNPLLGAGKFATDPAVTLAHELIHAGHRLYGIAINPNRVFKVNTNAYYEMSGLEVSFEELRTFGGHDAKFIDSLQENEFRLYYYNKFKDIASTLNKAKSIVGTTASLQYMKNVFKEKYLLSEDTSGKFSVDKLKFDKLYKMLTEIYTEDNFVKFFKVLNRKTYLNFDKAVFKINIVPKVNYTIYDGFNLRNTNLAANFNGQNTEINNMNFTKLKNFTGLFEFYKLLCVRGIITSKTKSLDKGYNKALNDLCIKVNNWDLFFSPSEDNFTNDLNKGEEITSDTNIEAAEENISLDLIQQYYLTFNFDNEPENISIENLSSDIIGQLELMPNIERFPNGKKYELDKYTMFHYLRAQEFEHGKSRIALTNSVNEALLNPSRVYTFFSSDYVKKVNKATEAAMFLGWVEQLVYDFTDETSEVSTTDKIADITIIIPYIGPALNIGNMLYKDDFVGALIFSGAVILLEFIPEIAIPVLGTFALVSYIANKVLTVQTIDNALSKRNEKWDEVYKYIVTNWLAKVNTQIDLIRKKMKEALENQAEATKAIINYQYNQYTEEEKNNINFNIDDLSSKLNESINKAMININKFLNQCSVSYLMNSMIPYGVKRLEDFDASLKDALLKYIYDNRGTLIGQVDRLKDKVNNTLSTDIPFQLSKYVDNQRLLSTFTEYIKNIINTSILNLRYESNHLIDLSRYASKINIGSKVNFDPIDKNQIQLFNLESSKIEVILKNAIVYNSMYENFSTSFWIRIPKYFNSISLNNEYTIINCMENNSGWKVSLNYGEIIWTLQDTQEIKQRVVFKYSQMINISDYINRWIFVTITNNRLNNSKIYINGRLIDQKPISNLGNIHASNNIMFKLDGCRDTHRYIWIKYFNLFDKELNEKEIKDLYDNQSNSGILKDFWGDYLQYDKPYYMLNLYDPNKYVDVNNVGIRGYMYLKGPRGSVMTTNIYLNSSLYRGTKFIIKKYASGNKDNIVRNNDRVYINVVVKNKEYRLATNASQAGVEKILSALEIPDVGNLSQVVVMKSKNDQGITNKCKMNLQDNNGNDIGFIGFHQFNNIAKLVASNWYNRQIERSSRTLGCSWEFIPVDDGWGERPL

[3] = target: Lethal factor (Bacillus anthracis) (UniProt P15917); assay: Lethal factor protease inhibitors, Bacillus anthracis, multiplex microsphere cleavage assay, validation set (AID 588461); conditions: flow cytometry, at 10 µM, active compounds read high
Lethal factor (Bacillus anthracis), sequence (P15917 whole entry, looked up): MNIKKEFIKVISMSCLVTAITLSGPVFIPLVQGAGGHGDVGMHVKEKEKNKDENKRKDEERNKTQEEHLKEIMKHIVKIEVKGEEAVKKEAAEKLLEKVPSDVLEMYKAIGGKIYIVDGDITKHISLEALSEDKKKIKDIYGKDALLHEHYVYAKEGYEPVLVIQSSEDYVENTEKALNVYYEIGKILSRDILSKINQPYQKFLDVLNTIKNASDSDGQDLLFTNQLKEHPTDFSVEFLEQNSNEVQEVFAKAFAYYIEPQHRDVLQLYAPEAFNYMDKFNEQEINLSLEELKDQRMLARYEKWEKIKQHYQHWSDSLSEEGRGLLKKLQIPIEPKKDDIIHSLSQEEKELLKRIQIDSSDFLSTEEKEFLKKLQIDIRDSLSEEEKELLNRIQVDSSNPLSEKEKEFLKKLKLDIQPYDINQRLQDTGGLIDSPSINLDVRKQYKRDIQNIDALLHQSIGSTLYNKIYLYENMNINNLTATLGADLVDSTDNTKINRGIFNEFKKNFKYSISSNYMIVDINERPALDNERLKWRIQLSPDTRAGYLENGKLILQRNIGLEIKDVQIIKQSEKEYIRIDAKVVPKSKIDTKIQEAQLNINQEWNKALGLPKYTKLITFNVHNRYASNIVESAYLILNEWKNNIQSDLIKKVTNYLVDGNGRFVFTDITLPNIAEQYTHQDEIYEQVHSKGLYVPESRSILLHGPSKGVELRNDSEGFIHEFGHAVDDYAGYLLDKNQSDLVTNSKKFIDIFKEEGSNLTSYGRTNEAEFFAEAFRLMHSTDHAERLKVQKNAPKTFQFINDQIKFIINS

Measured: inhibition

COc1ccc(CC(=O)c2c(O)cc(O)cc2O)cc1OC
inactive: [1] 0% | [2] 1.7% | [3] -2.8%

CN(C)C(=O)Oc1cccc([N+](C)(C)C)c1
inactive: [1] 0.7% and -1.3% | [2] 0.2% and -0.7% | [3] 1.5% and 2.9%

COc1ccc(-c2noc(-c3ccccc3-c3ccccc3)n2)cc1
inactive: [1] -1.9% | [2] -0.7% | [3] -1.9%

C[C@@H]1C[C@H]2[C@@H]3CCC4=CC(=O)C=C[C@]4(C)[C@@]3(F)[C@@H](O)C[C@]2(C)[C@@]1(O)C(=O)COP(=O)(O)O
inactive: [1] 2.6% | [2] 0.2% | [3] 0.9%

C[C@]12CCC(=O)C=C1CC[C@@H]1[C@@H]2[C@@H](O)C[C@@]2(C)[C@H]1CC[C@]2(O)C(=O)COC(=O)CCC(=O)O
inactive: [1] 1.7% | [2] -2.4% | [3] -8%

Cc1ccccc1-c1nn(-c2ccc(F)cc2F)cc1CNCCN(C)C
inactive: [1] -1.9% | [2] -0.5% | [3] -2.9%

Cc1ccc(/C=N/Nc2nc(C(C)(C)C)cs2)o1
inactive: [1] -1% | [2] -0.3% | [3] -6.6%

O=C(NC1CC1)C1CCN(C2CCN(C(=O)Cc3ccc(F)cc3)CC2)CC1
inactive: [1] -2.4% | [2] -0.6% | [3] 4.9%

O=C(NC(=S)Nc1nc(-c2ccccc2)cs1)c1ccco1
inactive: [1] 4.3% | [2] -0.2% | [3] -0.3%

CC1(C)C2CCC1(C)C(OCC[N+](C)(C)CC(=O)OC1CCCCC1)C2 (stereo unspecified)
inactive: [1] -1.7% | [2] -2.1% | [3] -1.9%

COc1ccc(C2NCCC3(O)CCCCC23)c(OC)c1OC (stereo unspecified)
inactive: [1] 4.3% | [2] -0.3% | [3] 4.4%

COc1ccc(OC(C)C(=O)Nc2ccc([N+](=O)[O-])cc2)cc1 (stereo unspecified)
inactive: [1] 4% | [2] 1.9% | [3] -0.5%

COC(=O)c1cc(-c2ccc(OC)c(OC)c2)on1
inactive: [1] 6.2% | [2] 1.7% | [3] 0.1%

O=C(N1CCCCC1)C1(c2ccccc2)CCOCC1
inactive: [1] 1.7% | [2] 1.3% | [3] -2.1%

CC[N+](C)(C)Cc1ccccc1Br
inactive: [1] 2.1% | [2] -0.1% | [3] 0.6%

C#C[C@]1(O)CC[C@H]2[C@@H]3CCc4cc(OC5CCCC5)ccc4[C@H]3CC[C@@]21C
inactive: [1] -0.9% | [2] 0.8% | [3] 0.5%

COc1ccc(CN(CCN(C)C)c2ccccn2)cc1
inactive: [1] 0.8% | [2] 1.3% | [3] -14.9%

CN(C)CCCNc1ncnc2c1cnn2-c1ccccc1
inactive: [1] 0.3% | [2] -0.3% | [3] -4%

O=C(CCC(=O)NCCO)NCCO
inactive: [1] 1.2% | [2] 0.4% | [3] 6.9%

OC(CCCN1CCCCC1)(c1ccccc1)c1ccccc1
inactive: [1] 3.3% | [2] 0% | [3] 7.6%

COc1cccc2c(=O)c(C/C=C(/C)Cl)c(C)[nH]c12
inactive: [1] 1.2% | [2] -1.6% | [3] 3.4%

COc1cc(C2C(C(=O)c3ccc(C)o3)=C(O)C(=O)N2Cc2cccnc2)ccc1O (stereo unspecified)
inactive: [1] 1.8% | [2] -0.4% | [3] -0.1%

COc1ccc2c(c1)C=CC1(O2)N(CCO)c2ccccc2C1(C)C (stereo unspecified)
inactive: [1] 3% | [2] -0.7% | [3] -7.3%

Oc1ccc(/C=C/c2cc(O)cc(O)c2)cc1
inactive: [1] -6.7% | [2] -2.2% | [3] 3.7%

CCCCNC(=O)NS(=O)(=O)c1ccc(C)cc1
inactive: [1] 1.1% | [2] 1.1% | [3] 1%

CN(C)[C@@H]1C(=O)C(C(=O)NCN2CCCC2)=C(O)[C@@]2(O)C(=O)C3=C(O)c4c(O)cccc4[C@@](C)(O)C3CC12 (stereo partly specified)
inactive: [1] -4.8% | [2] -5.7% | [3] -8.3%

CCOC(=O)c1cnc2ccc(C(=O)OC)cc2c1Nc1ccc2c(c1)OCCO2
inactive: [1] -0.5% | [2] 0.1% | [3] -1.2%

CC(C)OC(=O)CC1C(=O)NCCN1C(=S)NC(=O)c1ccccc1Cl (stereo unspecified)
inactive: [1] -1.8% | [2] -0.4% | [3] -0.2%

CCc1cc2c(=O)c(-c3ccc(F)cc3)c(C)oc2cc1OCC(=O)O
inactive: [1] 3.9% | [2] 2.2% | [3] -1.1%

COc1cc(/C=C/C(=O)CC(=O)/C=C/c2ccc(O)c(OC)c2)ccc1O
inactive: [1] 12.2% | [2] 9.5% | [3] -0.9%

COc1ccc2nc(C)cc(Nc3ccccc3O)c2c1
inactive: [1] 1% | [2] 1% | [3] -1.4%

C[C@H]([C@@H](N)C(=O)N[C@@H](C(=O)O)[C@@H]1O[C@H](n2ccc(=O)[nH]c2=O)[C@@H](O)[C@H]1O)[C@@H](O)c1ccc(O)cn1
inactive: [1] 0.3% | [2] -1% | [3] -3.6%

CNCCCC12CCC(c3ccccc31)c1ccccc12
inactive: [1] -2% | [2] -2.1% | [3] -5%

COc1cc(-c2cccs2)cc(=O)c2c(C)oc(C)c12
inactive: [1] 1.4% | [2] 2.1% | [3] -4%

COc1ccc(C(=O)C2CCCCC2=O)cc1 (stereo unspecified)
inactive: [1] 1.5% | [2] 0.2% | [3] -1.2%

Cc1ccc(S(=O)(=O)N[C@@H](C)C(=O)N2CCC(C(=O)N3CCC[C@H]3C(=O)O)CC2)cc1
inactive: [1] 1.9% | [2] 1% | [3] -1.7%

CN(C)c1ccc(CNCCC(Cc2ccccc2)c2ccco2)cc1 (stereo unspecified)
inactive: [1] -4.5% | [2] -0.8% | [3] -8.8%

Cc1ccc2[nH]c3c(c2c1)CN(C)CC3
inactive: [1] -2.8% | [2] -0.7% | [3] -15%

CC(NCCC(c1ccccc1)c1ccccc1)c1ccccc1 (stereo unspecified)
inactive: [1] -5.9% | [2] -1.1% | [3] 3.4%

COc1ccc(CN2CCCCC2C(=O)Nc2ccc(OC)c(OCC(C)C)c2)cc1OC (stereo unspecified)
inactive: [1] 0.9% | [2] 0.2% | [3] -1.3%

O=C(CN1C(=O)/C(=C/c2cccc(Br)c2)SC1=S)Nc1cccnc1
inactive: [1] 1.8% | [2] -0.3% | [3] 4.2%

CCCc1cc(=O)[nH]c(=S)[nH]1
inactive: [1] -2.4% | [2] 1.4% | [3] 1.8%

O=C1c2cccc3cccc(c23)C(=O)N1c1ccccn1
inactive: [1] -2.7% | [2] 0.1% | [3] 1.1%

Cc1ccc(C(=O)Nc2ccc(O)cc2C(=O)O)cc1C
inactive: [1] 10.3% | [2] 2.6% | [3] 0.9%

COc1ccccc1CCn1cnc2c3cc(C)ccc3n(C)c2c1=O
inactive: [1] -0.5% | [2] -1% | [3] -9.2%

COc1ccc(CC(=O)NCC2(c3ccc(OC)c(OC)c3)CCOCC2)cc1
inactive: [1] 3.5% | [2] -0.9% | [3] -1.6%

Cc1cc(OC(=O)CNC(=O)OC(C)(C)C)c2c(C)cc(=O)oc2c1
inactive: [1] -0.2% | [2] -0.7% | [3] 5.4%

CC(=O)Nc1ccc(OS(=O)(=O)c2c(C)cc(C)cc2C)cc1
inactive: [1] -3.3% | [2] -1% | [3] -0.9%

C=C1C2(C(=O)Nc3ccc(SC(F)F)cc3)CCC(C2)C1(C)C (stereo unspecified)
inactive: [1] -1.3% | [2] -0.9% | [3] 1.3%

Cc1cccc(N(C)C(=S)Oc2ccc3ccccc3c2)c1
inactive: [1] -0.1% | [2] -0.6% | [3] -4.3%

COc1ccc(C(=O)/C=C/c2cc(C(=O)O)cc3c2OCOC3)c(O)c1
inactive: [1] 1.3% | [2] -0.8% | [3] 4.4%

CC(C)C1CC(CCNCc2ccc(N(C)C)cc2)(c2ccccc2)CCO1 (stereo unspecified)
inactive: [1] -3.7% | [2] -1.8% | [3] -9.1%

C(=C\c1ccc2ccccc2n1)/c1ccccc1
inactive: [1] 1.3% | [2] 0.8% | [3] -3.3%

CN1CCN(CCCN2c3ccccc3Sc3ccc(Cl)cc32)CC1
inactive: [1] -3.9% | [2] -3.2% | [3] -10.3%

COCCCN1C(=O)/C(=C\c2cccs2)C(C(=O)OC)=C1C
inactive: [1] -1.3% | [2] -0.8% | [3] 3.3%

COc1ccc(C(=O)Nc2ncc3c(n2)CC(C)CC3=O)cc1 (stereo unspecified)
inactive: [1] -1.5% | [2] -0.9% | [3] -4.5%

CCn1c(SCC(=O)c2ccccc2)nc2ccccc2c1=O
inactive: [1] -3% | [2] -0.1% | [3] -5.1%

COc1cc(C(=O)OCCCN(C)C)cc(OC)c1OC
inactive: [1] -0.2% | [2] -0.5% | [3] 1.8%

COc1ccc(-c2nc3c(=O)n(C)c(=O)[nH]c3n2CCc2ccccc2)cc1
inactive: [1] 1.2% | [2] 0.2% | [3] -1.2%

COc1ccc(C(=O)Nc2nc3ccccc3c(=O)[nH]2)cc1
inactive: [1] -3.3% | [2] -2.3% | [3] -0.8%

OCCC1CN(Cc2ccccc2-c2ccco2)CCN1C1CCCC1 (stereo unspecified)
inactive: [1] 4.4% | [2] 0.5% | [3] 5.3%

O=c1cnn([C@@H]2O[C@H](CO)[C@@H](O)[C@H]2O)c(=O)[nH]1
inactive: [1] -0.1% | [2] 1.8% | [3] 5.4%
